Results from PubChem BioAssay AID1794808 (University of Kansas High Throughput Screening Laboratory, 2022).
The campaign covered roughly 210,000 compounds. About 520 (0.25%) were called active. The sample as a whole holds a higher share of actives than the screen did. A number with no mark means an inactive call. Cut-off read from the data, not from the text of the source: active = inhibition above about 50%; inactive = the rest.

system: Plasmodium falciparum apicoplast DNA polymerase (apPOL); assay: Pf-apPOL inhibitors, biochemical, fluorescence (AID 1794808); details: Recombinant Pf-apPOL, molecular beacon fluorescence, 1.5 h; at 10 µM; stronger effect = higher value

SMILES	inhibition
CCn1cc(C(=O)NCc2cccc(C)c2)c2cccnc21	-12.8%
Cc1nnc(SCc2nc3ccccc3c(=O)n2-c2ccccc2Cl)s1	0.3%
CCC1(c2ccccc2)C(=O)NC(=O)N(C(=O)c2ccccc2I)C1=O (stereo not given)	-1.8%
CCC1(c2ccccc2)C(=O)NC(=O)N(C)C1=O (stereo not given)	-0.8%
CCCCC1(c2ccccc2)C(=O)NC(=O)NC1=O	81.2% (active)
